For 34 molecules, outcome and AC50 results are on record in PubChem BioAssay (EPA / NIEHS).

“And” between values parts separate entries of the source, which are not always exact repeats. Identical values can stand only once. The source made the active and inactive calls. The calls were made as follows: active = hit-call score of the fitted dose curve at least 0.9, where 1 is the maximum; inactive = score below 0.9.

Read-out in this assay: Intercellular Adhesion Molecule 1 (ICAM1), ICAM1 (gene 3383)
Kind of assay: BSK_BF4T_ICAM1: BioMAP Diversity Plus: BF4T Assay for Intercellular Adhesion Molecule 1 (ICAM1) Biomarker Activity (AID 2284260). To be noted: primary human bronchial epithelial cells with fibroblasts. An outline of the steps:
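ICAM-1 levels measured by ELISA after 24 h chemical treatment of bronchial epithelial cell/dermal fibroblast co-cultures, read against DMSO baseline. Overt cytotoxicity checked in parallel cultures by sulforhodamine B staining.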
As to `NC(=O)C(F)(F)C(F)(F)C(F)(F)C(F)(F)F`, the result was inactive.
Consider `C=C(C)C(=O)OCC(F)(F)C(F)(F)C(F)(F)F`, for which the outcome was inactive.
On to `C=CC(F)(F)C(F)(F)C(F)(F)C(F)(F)C(F)(F)C(F)(F)C(F)(F)C(F)(F)F`, for which the result was inactive.
With `C=CC(=O)OCC(F)(F)C(F)(F)C(F)(F)C(F)(F)COC(=O)C=C`, the AC50 is 9.07 µM (active) and 16.9 µM (active).
Consider `C=C(C)C(=O)OCCC(F)(F)C(F)(F)C(F)(F)C(F)(F)C(F)(C(F)(F)F)C(F)(F)F`, for which the result was inactive.
Still for that read-out and setting: with `O=S(=O)(OCCOC(F)(F)F)C(F)(F)F` the entry was “inactive”.
The same measure, in the same setting: to `O=C(O)C(F)(OC(F)(F)C(F)(OC(F)(F)C(F)(F)C(F)(F)F)C(F)(F)F)C(F)(F)F` (centres undefined) belongs “inactive”; to `O=C(O)C(F)(F)C(F)(F)F`, “inactive”; to `O=C(O)C(F)(F)C(F)(F)C(F)(F)F`, “inactive”.
Take `OCC(F)(F)C(F)(F)C(F)(F)C(F)F`: the result was inactive.
The same measure, in the same setting: to `O=C(Cl)C(F)(F)C(F)(F)C(F)(F)C(F)(F)C(F)(F)C(F)(F)C(F)(F)C(F)(F)F` belongs “inactive”.
As for `OCCCC(F)(F)C(F)(F)C(F)(F)C(F)(F)C(F)(F)C(F)(F)C(F)(F)F`, the AC50 was 23.7 µM (active) and 34 µM (active).
Consider `CC(C)(C)C(=O)CC(=O)C(F)(F)C(F)(F)C(F)(F)F`, for which the outcome was inactive.
Regarding `FC(F)(I)C(F)(F)C(F)(F)C(F)(F)I`, the AC50 is 45.7 µM (active) and 47.8 µM (active) and 51.6 µM (active).
`O=S(=O)(O)C(F)(F)C(F)(F)C(F)(F)C(F)(F)C(F)(F)C(F)(F)C(F)(F)F`: the outcome was inactive.
Take `FC(F)(F)C(F)(F)C(F)(F)C(F)(F)CCI`: the outcome was inactive.
Still for that read-out and setting: with `O=C(O)C(F)(F)C(F)(F)C(F)(F)C(F)(F)C(F)(F)C(F)(F)C(F)(F)C(F)(F)C(F)(F)C(F)(F)C(F)(F)C(F)(F)F` the entry was “inactive”; with `C=CC(=O)OCC(F)(F)C(F)(F)C(F)(F)C(F)(F)C(F)(F)C(F)(F)C(F)(F)F`, “inactive”; with `FC(F)(F)C(F)(F)C(F)(F)C(F)(F)C(F)(F)C(F)(F)C(F)(F)I`, “inactive”.
`O=C(O)C=C(C(F)(F)F)C(F)(F)F`: the result was inactive.
Turning to `O=C(O)C(F)(F)C(F)(F)C(F)F`, the result was inactive.
Turning to `Cc1ccc(S(=O)(=O)OCC(F)(F)C(F)(F)C(F)(F)C(F)(F)C(F)(F)C(F)F)cc1`, the result was inactive.
With `FC(F)(F)C(F)(F)C(F)(F)C(F)(F)C(F)(F)C(F)(F)CC1CO1` (centres undefined), the result was inactive.
For `FC(F)(F)C(F)(F)C(F)(F)C(F)(F)C(F)(F)C(F)(F)CCS`, the result was inactive.
As to `O=C(O)C(F)(F)C(F)(F)C(F)(F)C(F)(F)C(F)(F)C(F)(F)C(F)(F)C(F)(F)Cl`, the AC50 is 41.4 µM (active) and 40 µM (active).
Regarding `OCC(F)(F)C(F)(F)C(F)(F)F`, the outcome was inactive.
For `O=C(O)C(F)(F)C(F)(F)C(F)(F)C(F)(F)C(F)(F)C(F)(F)C(F)(F)C(F)(F)C(F)(F)C(F)F`, the AC50 is 25.6 µM (active) and 17.8 µM (active).
On to `FC(F)(Br)C(F)(F)C(F)(F)C(F)(F)C(F)(F)C(F)(F)Br`, for which the result was inactive.
As to `O=C(O)C(F)(OC(F)(F)C(F)(OC(F)(F)C(F)(OC(F)(F)C(F)(F)C(F)(F)F)C(F)(F)F)C(F)(F)F)C(F)(F)F` (centres undefined), the outcome was inactive.
For the molecule `OCC(F)(F)C(F)(F)C(F)(F)C(F)(F)C(F)(F)C(F)(F)F`, the result was inactive.
Same read-out and setting: to `FC(F)(F)C(F)(F)C(F)(F)C(F)(F)C(F)(F)CCI` belongs “inactive”; to `FC(F)(F)C(F)(F)C(F)(F)C(F)(F)C(F)(F)C(F)(F)C(F)(F)Br`, “inactive”; to `N=C(N)C(F)(F)C(F)(F)C(F)(F)C(F)(F)C(F)(F)C(F)(F)C(F)(F)F`, “inactive”.
Still for that read-out and setting: to `C=CC(F)(F)C(F)(F)C(F)(F)C(F)(F)C(F)(F)C(F)(F)C(F)(F)C(F)(F)C=C` belongs “inactive”.
